Screens (PubChem BioAssay)
The full list was thinned out, with hits kept by preference.
DT40 TDP1 no CPT = qHTS for Inhibitors of human tyrosyl-DNA phosphodiesterase 1 (TDP1): qHTS in cells in absence of CPT; Potency, µM (series often up to 46.2 µM), for the others: top-dose activity change, negative = growth inhibition, hits mostly inhibitors; DT40 Tdp1-/- hTDP1 cells, no CPT, ATP luminescence, 48 h; 420,000 tested, 15% active; also: potency is read from the fitted curve at half-maximal effect; nearly all actives have a fitted effect of over 55% in size
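Cells were dispensed at 400 per well, compounds added by pin tool, plates incubated ≥48 hr at 37 °C, then CellTiter-Glo added for 30 min at room temperature before luminescence reading. Line: DT40 Tdp1-/- complemented with hTDP1; camptothecin omitted.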
IL1B secr inh = inhibitors of inflammasome signaling (IL-1 beta secretion) | THP-1 LPS/ATP IL-1B secretion, AlphaLISA, 16 h; active compounds read low | activity change, % at 57.5 µM | 360,000 tested, 4.7% active | AID 743279; in the data active = activity change below about -50%; inconclusive = mostly about -30% to -49%
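Secreted IL-1B measured by AlphaLISA bead assay after 16 h compound exposure of THP-1 cells; compounds (final up to 57.5 uM) added 1 h before LPS (250 ng/mL) and ATP (1.25 mM) stimulation; lower signal means less secretion.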
HT1080 IDH1KD tx = HT-1080 IDH1 knockdown cell toxicity (counter line) | AID 686971 | Potency, µM (doses to about 46.1 µM), inactives show at the highest dose activity, negative = toxicity, actives largely listed as cytotoxic | 360,000 tested, 2% active | HT-1080 IDH1 knockdown viability, ATP luminescence, 48 h;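 also: potency is read from the fitted curve at half-maximal effect; 0% = DMSO wells and -100% = cell-free medium wells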
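IDH1KD HT-1080 cells, 750/well, RPMI + 5% FBS; compound pinned after 2 h settling; 48 h, 37 °C; CellTiter-Glo luminescence; % activity normalised to DMSO and no-cell wells; curves fitted, classed by r2 and efficacy.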
HT1080NT lethal = kills 2HG-producing HT-1080-NT fibrosarcoma cells; HT-1080-NT fibrosarcoma viability, CellTiter-Glo ATP luminescence, 48 h; Potency, µM (top dose mostly 46.1 µM), inactives show at the highest dose activity, negative = less viability, actives largely listed as cytotoxic; 360,000 tested, 1.6% active; AID 686970;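 also: NT is the 2HG producing partner of a matched IDH1 knockdown line; potency is read from the fitted curve at half-maximal effect; 0% = DMSO-treated cells and -100% = media-only wells without cells; nearly all actives have a fitted effect of over 55% in size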
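Fibrosarcoma NT cells, 750 per well in 5% FBS RPMI, were exposed to compound for 48 hours. Viability: CellTiter-Glo luminescence.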
DT40 TDP1 CPT = DT40-hTDP1 cell growth loss with CPT. Potency, µM (doses to about 46.2 µM), for inactives: at the highest dose activity change, negative = growth inhibition, usual class: inhibitors. 420,000 tested, 12% active. chicken DT40 Tdp1-/-;hTDP1 cells + 20 nM CPT, ATP luminescence, 48 h; also: potency is read from the fitted curve at half-maximal effect; nearly all actives have a fitted effect of over 55% in size
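Chicken DT40 Tdp1-/- cells complemented with human TDP1, 400 cells/well, exposed to compounds plus 20 nM camptothecin for at least 48 h at 37 C; viability read as ATP content by CellTiter-Glo luminescence.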
ALOX12 inh = blocks human arachidonate 12S-lipoxygenase. Potency, µM (series often up to 108 µM), for the others: top-dose activity change, negative = inhibition, most hits filed as inhibitors. purified 12hLO, xylenol orange hydroperoxide absorbance. 580,000 tested, 1.1% active. P18054; also: potency is read from the fitted curve at half-maximal effect
Target sequence (P18054 whole entry, looked up): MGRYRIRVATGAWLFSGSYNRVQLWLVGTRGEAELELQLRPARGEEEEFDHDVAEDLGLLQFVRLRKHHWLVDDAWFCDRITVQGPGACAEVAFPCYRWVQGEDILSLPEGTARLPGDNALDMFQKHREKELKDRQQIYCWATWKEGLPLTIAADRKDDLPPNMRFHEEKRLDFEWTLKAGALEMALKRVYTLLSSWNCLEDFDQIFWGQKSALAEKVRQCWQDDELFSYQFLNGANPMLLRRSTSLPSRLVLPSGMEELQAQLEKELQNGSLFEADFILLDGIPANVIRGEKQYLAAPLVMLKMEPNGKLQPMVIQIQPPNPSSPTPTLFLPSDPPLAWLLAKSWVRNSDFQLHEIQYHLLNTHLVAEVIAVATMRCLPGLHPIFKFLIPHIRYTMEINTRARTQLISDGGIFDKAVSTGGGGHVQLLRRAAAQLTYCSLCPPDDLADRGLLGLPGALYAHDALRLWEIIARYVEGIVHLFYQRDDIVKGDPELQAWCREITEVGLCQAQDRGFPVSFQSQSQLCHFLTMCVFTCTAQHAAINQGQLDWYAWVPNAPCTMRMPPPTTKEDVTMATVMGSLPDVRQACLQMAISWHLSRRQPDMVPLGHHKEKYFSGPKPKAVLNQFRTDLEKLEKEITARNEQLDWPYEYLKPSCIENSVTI
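Hydroperoxide product was detected by ferrous iron/xylenol orange as the 573 to 405 nm absorbance ratio. Arachidonic acid at 40 uM (final) was turned over for 30 min at room temperature by 150 nM human 12hLO, pH 7.0 Hepes buffer, after 15 min compound preincubation.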
* = called active by the depositor; ! = not confirmed by another sample; [ ] = another dose, or the depositor's remark. Unless noted, calls follow the shape of the dose curve; as a rule, active = well fitted curve in the direction sought with a large enough effect; inconclusive = small, poorly fitted or top-dose-only effect, or another doubt; inactive = no such curve, though single readings can be large; an effect the other way counts as inactive or inconclusive. Unless noted, % is scaled to controls: 0 for no effect and ±100 for the full control effect.

Screening Cc1cccc(C)c1-c1nc(C(=O)N2CCC(C#N)CC2)n2ccccc12 returned ALOX12 inh 6%[6.33 µM].
`CCC(=O)NC(=S)Nc1ccc(N2CCN(C(=O)c3ccc(Cl)cc3)CC2)cc1` gave DT40 TDP1 no CPT inconclusive, IL1B secr inh -9, HT1080 IDH1KD tx -10%, HT1080NT lethal -29%, DT40 TDP1 CPT 21µM* and ALOX12 inh -30%.
CC1(NC(=O)N2CCCCC2)CCS(=O)(=O)C1 (stereo unspecified) was read as DT40 TDP1 no CPT -5%, IL1B secr inh 6, HT1080 IDH1KD tx 2%, HT1080NT lethal 4%, DT40 TDP1 CPT -12% and ALOX12 inh 0%.
`Cc1ccc(Cn2c(N3CCOCC3)nc3c2c(=O)[nH]c(=O)n3C)cc1` gave ALOX12 inh 13%.
`COc1ccc(Cl)cc1NC(=O)CN1C(=O)NC(Cc2c[nH]c3ccccc23)C1=O` (stereo unspecified) gave DT40 TDP1 no CPT inconclusive, IL1B secr inh -57*, HT1080 IDH1KD tx -5%, HT1080NT lethal -4%, DT40 TDP1 CPT inconclusive and ALOX12 inh -24%.
Screening COc1cc(C2CC(=O)NC(SCC(=O)NCc3ccccc3)=C2C#N)ccc1O (stereo unspecified) returned ALOX12 inh -10%.
CCC(=O)N1Cc2cc(C(=O)NCC(F)(F)F)nc(-c3cccc(-c4cncnc4)c3)c2[C@H]1CCO was read as DT40 TDP1 no CPT -3%, IL1B secr inh -13, HT1080 IDH1KD tx 15%, HT1080NT lethal 4%, DT40 TDP1 CPT -8% and ALOX12 inh inconclusive.
`COc1ccc(C)cc1Nc1nc(N)c(C(=O)c2cc(C)ccc2C)s1` gave ALOX12 inh -13%.
Screening CN(C)c1ccc(C(=S)N2CCCCCC2)cc1 returned DT40 TDP1 no CPT 16µM*, IL1B secr inh 3, HT1080 IDH1KD tx inconclusive, HT1080NT lethal -21%, DT40 TDP1 CPT inconclusive and ALOX12 inh 40µM*.
Cc1ccc(CNC(=O)CSc2nnc(C(=O)Nc3ccc(C)cc3)s2)cc1 was read as ALOX12 inh 18%.
Screening CC(C)CC(=O)NC(=S)Nc1ccc(N2CCN(C(=O)c3cccs3)CC2)cc1 returned DT40 TDP1 no CPT 21µM*, IL1B secr inh -58*, HT1080 IDH1KD tx inconclusive, HT1080NT lethal inconclusive, DT40 TDP1 CPT inconclusive and ALOX12 inh inconclusive.
Cc1noc(C2CCCCCN2C(=O)COc2ccc(F)cc2)n1 (stereo unspecified) was read as ALOX12 inh 0%.
`COc1cc(/C=C/C(=O)c2ccc(C#N)cc2)cc(Br)c1O` gave ALOX12 inh 8.9µM*.
CCS(=O)(=O)c1c([N+](=O)[O-])ncn1C was read as DT40 TDP1 no CPT 7.3µM*, IL1B secr inh -12, HT1080 IDH1KD tx inconclusive, HT1080NT lethal inconclusive, DT40 TDP1 CPT 5.2µM* and ALOX12 inh -12%.
`CC1(C)Oc2cc3oc(=O)ccc3cc2C[C@@H]1O` gave DT40 TDP1 no CPT -9%, IL1B secr inh 24, HT1080 IDH1KD tx 8%, HT1080NT lethal 7%, DT40 TDP1 CPT 24% and ALOX12 inh 14%.
CSc1nc2c(c(=O)n(C)c(=O)n2C)n1CCCc1ccccc1 was read as ALOX12 inh -7%.
Screening N#C/C(=C\c1ccccc1[N+](=O)[O-])c1nc(C2CC2)cs1 returned DT40 TDP1 no CPT inconclusive, IL1B secr inh -78*, HT1080 IDH1KD tx -24%, HT1080NT lethal -8%, DT40 TDP1 CPT inconclusive and ALOX12 inh -9%.
Screening Cc1ccc(/C=C2\SC(=O)N(CCC(=O)N3CCN(C)CC3)C2=O)cc1 returned DT40 TDP1 no CPT 23µM*, IL1B secr inh -14, HT1080 IDH1KD tx -10%, HT1080NT lethal -13%, DT40 TDP1 CPT 18µM* and ALOX12 inh inconclusive.
For COc1cc(OC)cc(-c2cc3nc(C)c(CCC(=O)NC(C)CCc4ccco4)c(C)n3n2)c1 (stereo unspecified) the results were DT40 TDP1 no CPT 16µM*, IL1B secr inh -21, HT1080 IDH1KD tx -2%, HT1080NT lethal 0%, DT40 TDP1 CPT inconclusive and ALOX12 inh -20%.
`CN1CCN(NC(=O)c2ccc(Cl)s2)CC1` gave DT40 TDP1 no CPT -5%, IL1B secr inh 5, HT1080 IDH1KD tx 17%, HT1080NT lethal 1%, DT40 TDP1 CPT -12% and ALOX12 inh 0%.
O=C(COc1ccc(S(=O)(=O)NC2CCCCC2)cc1Cl)Nc1ccc2c(c1)OCO2 was read as DT40 TDP1 no CPT inconclusive, IL1B secr inh -59*, HT1080 IDH1KD tx inconclusive, HT1080NT lethal inconclusive, DT40 TDP1 CPT inconclusive and ALOX12 inh -4%.
For CCN1C=CC2=C(C#N)C(N)C(C#N)(C#N)C(c3ccccc3C(F)(F)F)C2C1 (stereo unspecified) the results were DT40 TDP1 no CPT 23µM*, IL1B secr inh -8, HT1080 IDH1KD tx -10%, HT1080NT lethal -4%, DT40 TDP1 CPT inconclusive and ALOX12 inh 296%.
CCC(O)CNC(=O)c1cnn2cc(CN(CC)CC)cnc12 (stereo unspecified) was read as ALOX12 inh 24%.
Cc1cccc(-n2cc(CN3CCCC(C)(O)C3)c(-c3cccc(F)c3)n2)c1 (stereo unspecified) was read as ALOX12 inh 15%.
Screening COc1ccc(CNC(=O)CNC(c2ccccc2)c2ccccc2)cc1OC returned DT40 TDP1 no CPT 7.3µM*, IL1B secr inh -12, HT1080 IDH1KD tx -2%, HT1080NT lethal -6%, DT40 TDP1 CPT -5% and ALOX12 inh 26%.
For CN(C)c1ccc(CN2CC(Oc3ccc(F)cc3F)C2)cc1 the results were ALOX12 inh 0%[6.33 µM].
`Cc1cc(C)c2c(CN3CCN(Cc4ccccc4)CC3)cc(=O)oc2c1` gave DT40 TDP1 no CPT -29%, IL1B secr inh 0, HT1080 IDH1KD tx 0%, HT1080NT lethal -2%, DT40 TDP1 CPT inconclusive and ALOX12 inh 14µM*!.
`CCN(CC)C(=O)CN1CCN(c2nc(-c3ccccn3)nc3scc(-c4ccccc4)c23)CC1` gave ALOX12 inh 11%.
For CCSc1nc(COC(=O)NC)c(COC(=O)NC)n1C the results were DT40 TDP1 no CPT 5.2µM*, IL1B secr inh 0, HT1080 IDH1KD tx 1%, HT1080NT lethal 17%, DT40 TDP1 CPT 2.3µM* and ALOX12 inh -1%.
Screening CC(C)NC(=O)C[C@@H]1C[C@H]2O[C@H](CNCc3ccccc3C(F)(F)F)[C@@H](O)[C@H]2O1 returned ALOX12 inh 10%[176 µM].
Screening Cc1ccc(C(=O)CN2/C(=C(\O)c3ccccc3)C(=O)c3ccccc3S2(=O)=O)c(C)c1 returned DT40 TDP1 no CPT 16µM*, IL1B secr inh 9, HT1080 IDH1KD tx inconclusive, HT1080NT lethal inconclusive and DT40 TDP1 CPT 12µM*.
`CC(Nc1cccc(CO)c1)c1nc2scc(-c3cccs3)c2c(=O)[nH]1` (stereo unspecified) gave ALOX12 inh 0%.
